# ANO1 block: TMEM16A chloride channel inhibitors, primary screen, cell-based, HTS; normalized B-score (activity score, 25-100; higher = stronger inhibition) at 10 µM; Anoctamin-1 (Mus musculus), Q8BHY3; HEK293 TMEM16A/YFP iodide influx fluorescence, ionomycin; 1.2% of 310,000 active;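 active = ratio plate-corrected score three or more library SD toward inhibition, starting fluorescence score within five deviations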;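 note: score derived from kinetic fluorescence span divided by baseline fluorescence per well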
# CHT PAM: CHT positive allosteric modulators, primary screen, cell-based, membrane potential dye, choline EC20. B-score at 10 µM. High affinity choline transporter 1 (Homo sapiens), Q9GZV3. CHT-expressing cells; active compounds read high; LV-AA mutant CHT in HEK293 cells. 0.49% of 310,000 active. AID 488977, 2010;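 active = initial fluorescence not abnormally high and integrated response B-score, plate-corrected, over 3 SD above library mean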
# CHT inh: inhibitors of human choline transporter CHT. CHT-expressing cells, membrane potential dye, choline response; active compounds read low. B-score at 10 µM. 0.86% of 310,000 active. AID 488975, 2010;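 active = B-score over 3 SD under the library average, and starting fluorescence ratio not unusually high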;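 note: choline stimulus applied at its EC90 after an EC20 pre-addition; B-score computed on integrated fluorescence ratio after choline addition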
# TMEM16A act: TMEM16A chloride channel activators or potentiators, primary screen, cell-based, HTS | Anoctamin-1 (Mus musculus), Q8BHY3 | HEK293 TMEM16A/YFP-H148Q/I152L, iodide quench fluorescence; active compounds read low | B-score at 10 µM | 0.3% of 340,000 active;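 active = fluorescence-ratio B-score plate-corrected deviation score at least 3 library SD below zero, with starting fluorescence score within 5 deviations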;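 note: channel opened by trigger with iodide after compound preincubation; score built on the fluorescence ratio of max minus min over baseline; more negative score means more quench and so TMEM16A activation or potentiation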
# CHT act confirm: CHT activators, confirmation, cell-based, membrane potential dye, duplicate; shares compounds with CHT PAM; CHT-expressing cells, membrane potential dye fluorescence (FDSS); % of choline EC20–EC90 response window; HEK293 expressing CHT LV-AA mutant; choline added at its EC20; activation, % at 10 µM; 91% of 2,500 active;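 active = primary screen active, with duplicate mean activation above negative control mean plus 3 SD, cut at about 11% in these data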
# HEK293 MP dye: membrane potential response in parental HEK293 cells, counter-screen for CHT activator project, cell-based, membrane potential dye. ratio readout change at 10 µM, hits read low. 62% of 2,500 active. membrane potential dye fluorescence (FDSS); measured after EC20 choline addition. shares compounds with CHT PAM. AID 623908, 2012;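 active = duplicate-averaged ratio beyond 3 SD from buffer wells, up or down, though filed actives are nearly all decreases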
# * hit, by the source's call; i = inactive; nt = no result shown. In the library only some 2.4% were active in any assay of this set; here they are far more common.
SMILES,ANO1 block,CHT PAM,CHT inh,TMEM16A act,CHT act confirm,HEK293 MP dye
O=C(NC1CCCCCCC1)c1cc(-c2ccccn2)nc2ccccc12,i,6.8*,i,i,10*,i
CN1C(=O)C(O)(C2COC(C)(C)CC2=O)c2cc(Br)ccc21 (stereo unspecified),i,6.8*,i,i,8,i
COc1c2occc2c(OC)c2c(=O)cc(C)oc12,i,i,i,i,34*,-38*
CC(=O)N=c1c(C#N)cc2c(=O)n3cccc(C)c3nc2n1CCCOC(C)C,i,i,i,i,44*,-45*
COc1ccc(Nc2ccc3c(c2)=NC2(CCCCC2)[N+]=3[O-])cc1,i,7.2*,i,i,51*,-73*
COC(=O)c1ccccc1NC(=O)CN1CCN(C23CC4CC(CC(C4)C2)C3)CC1,i,6.9*,i,i,30*,i
COc1ccc(CNCCC(c2ccc(F)cc2)c2ccc(OC)cc2)cc1 (stereo unspecified),i,i,i,i,0,i
Cc1c(Cl)cccc1NC(=O)C1CCN(S(C)(=O)=O)CC1,i,i,i,i,nt,nt
CCCc1cc(-c2n[nH]c(C)c2-c2ccc(C(=O)OCC)o2)c(O)cc1O,i,i,i,i,nt,nt
O=C(NCC(c1cccs1)N1CCOCC1)c1ccccc1NS(=O)(=O)c1cccc([N+](=O)[O-])c1 (stereo unspecified),i,i,i,i,nt,nt
NCCCC[C@H]1CN=C(N)N1CCCCC1CCCCC1,i,11*,i,i,47*,-51*
CC(=O)c1ccc(CCCc2ccc(C(C)=O)cc2)cc1,nt,nt,nt,i,nt,nt
CCOc1ccc(Nc2cc(C)nc3ccc(C)cc23)cc1,i,i,i,i,35*,-47*
C(=N\n1c2ccccc2c2ccccc21)/c1ccccc1,i,i,i,i,nt,nt
Cc1cc(-c2ccccc2)cc(-c2ccccc2)[n+]1C,i,6.8*,i,i,79*,-23*
COc1ccc(Cl)cc1NC(=O)CSc1nnc(-c2ccco2)o1,i,i,i,i,nt,nt
COCCN(C(=O)COC(=O)CNC(=O)c1ccc(C)cc1)c1c(N)n(Cc2ccccc2)c(=O)[nH]c1=O,nt,nt,nt,i,nt,nt
COc1ccc(Cl)cc1NC(=O)CN(C)C(=O)c1cc(-c2ccncc2)nc2ccccc12,i,7.8*,i,i,49*,i
Cc1cc(N2CCOCC2)c2c(N)c(Br)cc(C)c2n1,i,9.8*,i,i,45*,-66*
Cc1oc2ccc(OCc3ccc(Br)cc3)cc2c1C(=O)O,i,i,i,i,nt,nt
COc1cccc(CN2CCC(N(CCc3ccccc3)Cc3ccccc3)CC2)c1OC,i,10*,i,i,34*,i
O=C(CN1CCN(C(=O)C2CCN(C(=O)/C=C/c3ccccc3)CC2)CC1)Nc1ccc(F)cc1,nt,nt,nt,i,nt,nt
CC(=O)N(Cc1c(C#N)c2ccccc2n1C)c1ccccc1,i,i,i,i,nt,nt
COC(=O)c1ccc(COc2ccccc2/C=N/NC(=O)c2cccnc2)cc1,i,i,i,i,nt,nt
CN1CCN(CC(=O)Nc2cc(N(C)C)nc3ccccc23)CC1,i,i,i,i,38*,-40*
Cc1ccc2c(c1)c(C)cc[n+]2Cc1ccccc1,i,9.8*,i,i,42*,-71*
Cc1cc(=O)oc2c3c(cc(OCC(=O)NCCCn4ccnc4)c12)OC(C)(C)CC3,i,i,i,i,24*,-36*
COc1ccc(NC(=O)CCC(=O)c2cccs2)cc1S(=O)(=O)Nc1ccccc1Cl,i,i,i,i,nt,nt
CCOC(=O)c1c(C)c(C)n(Cc2cccc(OC)c2OC)c1C,i,i,i,i,nt,nt

# Screening results (PubChem)
